Data taken from PubChem BioAssay (NCI).
Compounds without any hit were thinned out: in the full panel of roughly 83,000, 20% have a hit.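 Percent growth is the endpoint: 0 to 100 indicates growth inhibition (40 means 60% inhibition), 0 means no net growth, and negative values indicate cell death.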 Unmarked numbers belong to inactive results. The source made the active and inactive calls. How the source made its calls: active means growth percent below 10; inactive means the rest.

Assays:
Assay in all cases: NCI-60 one-dose screen, 48 h (100 = growth as untreated, 0 = no growth, -100 = all killed)
Conditions in all cases: 10 µM unless noted
[1] = test system: SK-MEL-2 melanoma
[2] = test system: EKVX NSCLC
[3] = test system: SN12C renal
[4] = test system: UO-31 renal
[5] = test system: TK-10 renal
[6] = test system: ACHN renal
[7] = test system: A498 renal
[8] = test system: CCRF-CEM leukemia
[9] = test system: MOLT-4 leukemia
[10] = test system: SR leukemia
[11] = test system: RPMI-8226 leukemia
[12] = test system: OVCAR-8 ovarian
[13] = test system: OVCAR-5 ovarian
[14] = test system: OVCAR-4 ovarian
[15] = test system: SK-OV-3 ovarian
[16] = test system: IGROV1 ovarian
[17] = test system: OVCAR-3 ovarian
[18] = test system: HS 578T breast
[19] = test system: NCI/ADR-RES ovarian
[20] = test system: CAKI-1 renal

Compound	growth [1] [%]	growth [2] [%]	growth [3] [%]	growth [4]	growth [5] [%]	growth [6]	growth [7]	growth [8]	growth [9]	growth [10]	growth [11]	growth [12] [%]	growth [13] [%]	growth [14]	growth [15] [%]	growth [16] [%]	growth [17]	growth [18] [%]	growth [19] [%]	growth [20] [%]
O=C(NCN1C(=O)c2cccc3cccc(c23)C1=O)N1CCC(Cc2ccccc2)CC1	103	93.4	99.2	72.2%	98	101%	-36% (active)	79.9%	84.7%	89.6%	87.8%	102	104	98.8%	91.3	100	109%	95.8	102	–
Cc1ccc(-c2nc([P+](c3ccccc3)(c3ccccc3)c3ccccc3)c(N3C[C@H]4C[C@H](C3)c3cccc(=O)n3C4)o2)cc1	87.7	80.6	95.2	83.6%	98.8	109%	–	78.4%	96.6%	87.9%	11.5%	86.6	105	77.3%	123	46.4	54%	94.4	94.9	98.5
C=C1C(=O)O[C@H]2[C@H]1CC/C(COC(=O)NCc1c[nH]c3ccccc13)=C\CC[C@@]1(C)O[C@@H]21	70.5	84.2	44.4	-62.7% (active)	34.3	-36.2% (active)	102%	7.29% (active)	1.16% (active)	4.39% (active)	4.57% (active)	39.4	86.1	58.1%	86.5	21.2	2.08% (active)	87.1	78.8	–
COC(=O)[C@]12CC[C@@H](C)[C@H](C)[C@@H]1C1=CC(=O)[C@@H]3[C@@]4(C)C[C@@H](OC(C)=O)[C@H](OC(C)=O)[C@@](C)(COC(C)=O)[C@@H]4C(=O)C[C@@]3(C)[C@]1(C)CC2	75.6	57.8	57.1	42.5%	74	31.8%	53%	17%	4.9% (active)	29.1%	3.4% (active)	10.4	84.4	60.4%	76.4	61.4	40.2%	75.9	13.2	–
N=C(N)c1ccc(S(N)(=O)=O)cc1	99.9	96.2	94.5	72.6%	96.6	108%	92%	107%	102%	–	128%	100	88.2	102%	115	–	113%	–	97.5	92.5
CN1CCN(CCOc2ccc(-c3cnc4c(-c5ccccc5F)cnn4c3)cc2)CC1	91.9	68.4	60.7	39.1%	71	55.7%	–	5.37% (active)	-9.43% (active)	-12.6% (active)	-9.99% (active)	40.7	80.4	63.6%	94.2	57.3	20.3%	76.9	48.8	45.8
Cc1cc(N(CCCNc2ccnc3cc(Cl)ccc23)Cc2ccco2)nc(N2CCOCC2)n1	93.2	67.6	67.4	46.8%	110	95.3%	59.1%	69.2%	63.7%	8.63% (active)	35.1%	80.4	79	65.7%	78.6	45.2	72.4%	77.5	67.4	–
COc1ccc(-c2nc3c(c(C)nn3-c3ccc(F)cc3)c(=O)[nH]2)cc1	92.3	81.6	56.9	52.1%	65.8	6.33% (active)	70.8%	86.9%	98.1%	15.9%	89.8%	60.7	85.9	-39.3% (active)	31.5	53.8	55%	63.4	63.9	–
